# Reference: PubChem BioAssay (Tox21)
# Values without a mark were called inactive. Inconclusive results are not listed. A call without a number means that no potency is given here. The source made the active and inactive calls. Unless noted, calls come from the whole dose curve; as a rule, active = well fitted curve in the direction sought with a large enough effect in the repeat runs; inconclusive = weak or mixed curves; inactive = no such curve, though single readings can be large; an effect the other way counts as inactive or inconclusive.
# Key:
# [1] = target: Thyrotropin-releasing hormone receptor (Homo sapiens) (UniProt P34981); experiment: qHTS assay to identify small molecule agonists of the thyrotropin-releasing hormone receptor (TRHR) signaling pathway (AID 1346891; calls by dose curve; note: series mostly up to about 58 µM)
# Thyrotropin-releasing hormone receptor (Homo sapiens), sequence (P34981 whole entry, looked up): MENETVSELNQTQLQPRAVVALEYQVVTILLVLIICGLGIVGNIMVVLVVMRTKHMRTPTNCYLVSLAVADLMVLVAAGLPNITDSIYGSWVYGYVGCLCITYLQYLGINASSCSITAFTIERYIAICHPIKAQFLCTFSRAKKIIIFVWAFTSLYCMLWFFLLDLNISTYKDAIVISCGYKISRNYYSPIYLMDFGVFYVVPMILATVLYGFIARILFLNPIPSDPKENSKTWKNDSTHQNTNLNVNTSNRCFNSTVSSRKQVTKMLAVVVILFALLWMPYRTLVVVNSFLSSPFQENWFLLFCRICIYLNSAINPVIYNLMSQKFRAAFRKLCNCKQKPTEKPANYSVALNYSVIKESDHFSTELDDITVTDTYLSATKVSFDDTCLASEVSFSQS
# How it was run: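 Intracellular calcium rise, read as fluorescence every second for 3 min, served as the agonist signal in dye-loaded HEK293 cells expressing TRHR; each compound ran at 15 concentrations in triplicate.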
# [2] = Human pregnane X receptor (PXR) small molecule agonists, qHTS cell viability counter screen (AID 1346977); note: nearly all actives have a fitted effect of over 50% in size; note: potency is the fitted concentration of half-maximal effect
# How it was run: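 PXR-Luc HepG2, 2,000 cells/well, 5% charcoal-stripped FBS; 5hr settle; cpd 24hr, 37C/5% CO2; CellTiter-Fluor at 23hr, read 1hr later (fluorescence).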
# [3] = Caspase-3/7 induction in HepG2 cells by small molecules, qHTS assay (AID 1346978); note: nearly all actives have a fitted effect of over 15% in size
# How it was run: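 Caspase-3/7 induction was measured by Caspase-Glo 3/7 luminescence (30 min, room temperature) after a 17 hr compound exposure of wild-type HepG2 cells seeded at 2,000 per well and pre-incubated 5 hr.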
# [4] = Caspase-3/7 induction in CHO-K1 cells by small molecules, qHTS cell viability counter screen (AID 1346979); note: nearly all actives have a fitted effect of over 35% in size; note: potency is the fitted concentration of half-maximal effect
# How it was run: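 Cells (CHO-K1, wild type) are plated at 1,500 per well and incubated 5hr. Test compounds in DMSO are then pinned in, followed by 16hr at 37C and 5% CO2. Viability is read by CellTiter-Fluor fluorescence after 1hr.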
# [5] = Caspase-3/7 induction in CHO-K1 cells by small molecules, qHTS assay (AID 1346980); note: nearly all actives have a fitted effect of over 15% in size
# How it was run: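 Luminescent Caspase-Glo 3/7 read (30min, room temperature) quantified apoptosis induction. Cells were wild-type CHO-K1, treated with compound for 17hr at 37 C and 5% CO2.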
# [6] = Caspase-3/7 induction in HepG2 cells by small molecules, qHTS cell viability counter screen (AID 1346981); note: nearly all actives have a fitted effect of over 30% in size; note: potency is the fitted concentration of half-maximal effect; for activity change, negative = cytotoxicity: series mostly up to about 92 µM
# How it was run: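 Fluorescence read-out of live-cell protease activity (CellTiter-Fluor) after 1 hr with reagent. This was measured in the same wells as the caspase-3/7 luminescence, on HepG2 cells exposed to DMSO-dissolved compounds for 16 hr at 37 C.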
# [7] = target: Nuclear receptor subfamily 1 group I member 2 (Homo sapiens) (UniProt O75469); experiment: Human pregnane X receptor (PXR) small molecule agonists, qHTS assay (AID 1346982); note: nearly all actives have a fitted effect of over 35% in size; note: potency is the fitted concentration of half-maximal effect
# Nuclear receptor subfamily 1 group I member 2 (Homo sapiens), sequence (O75469 whole entry, looked up): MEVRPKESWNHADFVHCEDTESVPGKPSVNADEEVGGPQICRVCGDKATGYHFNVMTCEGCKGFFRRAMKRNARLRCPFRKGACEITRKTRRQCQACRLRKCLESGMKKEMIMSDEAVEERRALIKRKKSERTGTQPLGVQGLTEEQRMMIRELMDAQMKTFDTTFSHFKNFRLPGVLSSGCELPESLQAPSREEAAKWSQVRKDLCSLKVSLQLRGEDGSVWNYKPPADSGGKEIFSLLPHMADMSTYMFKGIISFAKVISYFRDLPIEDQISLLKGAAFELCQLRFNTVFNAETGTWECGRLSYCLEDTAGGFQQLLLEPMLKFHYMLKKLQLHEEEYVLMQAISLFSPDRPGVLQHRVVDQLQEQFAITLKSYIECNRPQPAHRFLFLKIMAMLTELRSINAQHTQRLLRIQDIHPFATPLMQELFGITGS
# How it was run: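 HepG2 PXR-Luc reporter line, 5% charcoal-stripped FBS; 5 hr pre-incubation, compound (DMSO) 24 hr at 37 C/5% CO2; ONE-Glo 30 min RT; luminescence read-out.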
# [8] = target: Cytochrome P450 2D6 (Homo sapiens) (UniProt P10635); experiment: Cytochrome P450 Family 2 Subfamily D Member 6 (CYP2D6) small molecule antagonists: luciferase reporter qHTS assay (AID 1671196); note: nearly all actives have a fitted effect of over 50% in size; note: potency is the fitted concentration of half-maximal effect; for activity change, negative = inhibition: series mostly up to about 120 µM
# Cytochrome P450 2D6 (Homo sapiens), sequence (P10635 whole entry, looked up): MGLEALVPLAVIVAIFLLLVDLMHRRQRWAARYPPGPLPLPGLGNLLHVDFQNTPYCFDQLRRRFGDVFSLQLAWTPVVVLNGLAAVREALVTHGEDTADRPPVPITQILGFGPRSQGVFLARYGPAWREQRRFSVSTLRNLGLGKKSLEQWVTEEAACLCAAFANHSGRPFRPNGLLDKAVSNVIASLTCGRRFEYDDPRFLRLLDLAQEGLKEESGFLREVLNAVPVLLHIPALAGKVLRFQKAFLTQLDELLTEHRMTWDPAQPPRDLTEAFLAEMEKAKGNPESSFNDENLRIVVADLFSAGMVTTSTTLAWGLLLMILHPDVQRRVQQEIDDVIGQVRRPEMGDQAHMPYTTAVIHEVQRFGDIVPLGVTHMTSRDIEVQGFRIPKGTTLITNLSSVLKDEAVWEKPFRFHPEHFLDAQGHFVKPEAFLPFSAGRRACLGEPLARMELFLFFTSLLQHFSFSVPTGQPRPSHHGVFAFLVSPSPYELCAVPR
# How it was run: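 Luminogenic proluciferin substrate, CYP2D6 enzyme; 10 min RT preincubation with compound, NADPH regeneration system added, 1 h RT. Stop/detection reagent, 20 min RT, luminescence read (RLU). Signal proportional to CYP activity.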
# [9] = target: Cytochrome P450 2C19 (Homo sapiens) (UniProt P33261); experiment: Cytochrome P450 Family 2 Subfamily C Member 19 (CYP2C19) small molecule antagonists: luciferase reporter qHTS assay (AID 1671197); note: nearly all actives have a fitted effect of over 65% in size; note: potency is the fitted concentration of half-maximal effect; for activity change, negative = inhibition: series mostly up to about 120 µM
# Cytochrome P450 2C19 (Homo sapiens), sequence (P33261 whole entry, looked up): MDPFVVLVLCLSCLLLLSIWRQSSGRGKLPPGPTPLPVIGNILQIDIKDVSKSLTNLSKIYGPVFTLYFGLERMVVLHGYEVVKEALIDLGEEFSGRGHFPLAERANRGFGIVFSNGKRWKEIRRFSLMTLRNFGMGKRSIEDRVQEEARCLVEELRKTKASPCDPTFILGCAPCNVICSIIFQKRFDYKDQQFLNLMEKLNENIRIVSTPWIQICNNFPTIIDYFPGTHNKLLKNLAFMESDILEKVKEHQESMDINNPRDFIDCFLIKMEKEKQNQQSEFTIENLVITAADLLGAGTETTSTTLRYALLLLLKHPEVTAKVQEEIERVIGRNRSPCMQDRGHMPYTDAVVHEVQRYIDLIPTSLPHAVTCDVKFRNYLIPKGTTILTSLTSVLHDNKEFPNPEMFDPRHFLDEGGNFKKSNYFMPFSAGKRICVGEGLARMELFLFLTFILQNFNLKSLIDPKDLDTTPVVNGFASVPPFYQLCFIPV
# How it was run: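 Light output is proportional to CYP2C19 activity: proluciferin substrate is converted to luciferin, then detected by a luciferin detection reagent that also stops the 1 h, 37C NADPH-driven reaction. Ketoconazole serves as positive control.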
# [10] = target: Cytochrome P450 2C9 (Homo sapiens) (UniProt P11712); experiment: Cytochrome P450 Family 2 Subfamily C Member 9 (CYP2C9) small molecule antagonists: luciferase reporter qHTS assay (AID 1671198); note: nearly all actives have a fitted effect of over 50% in size; note: potency is the fitted concentration of half-maximal effect; for activity change, negative = inhibition: series mostly up to about 120 µM
# Cytochrome P450 2C9 (Homo sapiens), sequence (P11712 whole entry, looked up): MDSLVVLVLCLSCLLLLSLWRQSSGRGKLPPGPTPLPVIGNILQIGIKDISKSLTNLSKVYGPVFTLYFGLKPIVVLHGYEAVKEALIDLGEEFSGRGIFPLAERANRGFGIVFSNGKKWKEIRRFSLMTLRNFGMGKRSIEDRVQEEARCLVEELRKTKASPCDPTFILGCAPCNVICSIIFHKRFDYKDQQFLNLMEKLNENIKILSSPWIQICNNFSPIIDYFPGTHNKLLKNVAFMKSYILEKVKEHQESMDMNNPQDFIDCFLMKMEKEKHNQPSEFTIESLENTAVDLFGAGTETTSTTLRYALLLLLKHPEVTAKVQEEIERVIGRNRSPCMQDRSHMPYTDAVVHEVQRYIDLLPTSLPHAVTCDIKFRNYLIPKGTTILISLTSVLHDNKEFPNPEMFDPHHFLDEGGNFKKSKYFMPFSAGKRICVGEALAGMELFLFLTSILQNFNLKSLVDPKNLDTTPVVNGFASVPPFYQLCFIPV
# How it was run: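 Enzyme-substrate mix preincubated with compound 10 min at room temperature; reaction started with NADPH regeneration solution, 1 h 37C. Luminescent luciferin product read after 20 min detection reagent.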
# [11] = target: Cytochrome P450 1A2 (Homo sapiens) (UniProt P05177); experiment: Cytochrome P450 Family 1 Subfamily A Member 2 (CYP1A2) small molecule antagonists: luciferase reporter qHTS assay (AID 1671199); note: series mostly up to about 120 µM; nearly all actives have a fitted effect of over 50% in size
# Cytochrome P450 1A2 (Homo sapiens), sequence (P05177 whole entry, looked up): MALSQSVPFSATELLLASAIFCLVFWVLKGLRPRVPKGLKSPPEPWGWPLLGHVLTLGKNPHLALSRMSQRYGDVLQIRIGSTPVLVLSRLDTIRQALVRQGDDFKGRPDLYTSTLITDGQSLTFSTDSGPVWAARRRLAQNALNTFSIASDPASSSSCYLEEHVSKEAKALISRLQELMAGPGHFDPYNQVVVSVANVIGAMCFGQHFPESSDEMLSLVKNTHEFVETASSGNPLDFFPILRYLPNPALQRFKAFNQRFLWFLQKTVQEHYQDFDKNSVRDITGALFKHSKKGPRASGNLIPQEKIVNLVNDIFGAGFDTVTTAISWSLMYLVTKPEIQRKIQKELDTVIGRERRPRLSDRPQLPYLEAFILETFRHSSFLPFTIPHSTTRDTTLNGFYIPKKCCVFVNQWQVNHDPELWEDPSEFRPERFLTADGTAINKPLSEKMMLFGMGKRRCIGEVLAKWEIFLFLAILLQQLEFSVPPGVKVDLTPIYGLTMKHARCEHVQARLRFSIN
# How it was run: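 Luminescence readout (relative luminescence units) after luciferin detection reagent, 20 min RT. Preceded by 1 h room-temperature CYP1A2 reaction with NADPH regeneration solution following 10 min compound preincubation with enzyme and proluciferin substrate. Furafylline positive control.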
# [12] = target: Voltage-gated inwardly rectifying potassium channel KCNH2 (Homo sapiens) (UniProt Q12809); experiment: Human Ether-a-go-go-Related Gene (hERG) channel small molecule antagonists: fluorescence cell-based qHTS assay (AID 1671200); note: nearly all actives have a fitted effect of over 50% in size; note: potency is the fitted concentration of half-maximal effect;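 for activity change, negative = inhibition: hERG-expressing U2OS cells given a thallium stimulus after FluxOR II dye loading; series mostly up to about 77 µM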
# Voltage-gated inwardly rectifying potassium channel KCNH2 (Homo sapiens), sequence (Q12809 whole entry, looked up): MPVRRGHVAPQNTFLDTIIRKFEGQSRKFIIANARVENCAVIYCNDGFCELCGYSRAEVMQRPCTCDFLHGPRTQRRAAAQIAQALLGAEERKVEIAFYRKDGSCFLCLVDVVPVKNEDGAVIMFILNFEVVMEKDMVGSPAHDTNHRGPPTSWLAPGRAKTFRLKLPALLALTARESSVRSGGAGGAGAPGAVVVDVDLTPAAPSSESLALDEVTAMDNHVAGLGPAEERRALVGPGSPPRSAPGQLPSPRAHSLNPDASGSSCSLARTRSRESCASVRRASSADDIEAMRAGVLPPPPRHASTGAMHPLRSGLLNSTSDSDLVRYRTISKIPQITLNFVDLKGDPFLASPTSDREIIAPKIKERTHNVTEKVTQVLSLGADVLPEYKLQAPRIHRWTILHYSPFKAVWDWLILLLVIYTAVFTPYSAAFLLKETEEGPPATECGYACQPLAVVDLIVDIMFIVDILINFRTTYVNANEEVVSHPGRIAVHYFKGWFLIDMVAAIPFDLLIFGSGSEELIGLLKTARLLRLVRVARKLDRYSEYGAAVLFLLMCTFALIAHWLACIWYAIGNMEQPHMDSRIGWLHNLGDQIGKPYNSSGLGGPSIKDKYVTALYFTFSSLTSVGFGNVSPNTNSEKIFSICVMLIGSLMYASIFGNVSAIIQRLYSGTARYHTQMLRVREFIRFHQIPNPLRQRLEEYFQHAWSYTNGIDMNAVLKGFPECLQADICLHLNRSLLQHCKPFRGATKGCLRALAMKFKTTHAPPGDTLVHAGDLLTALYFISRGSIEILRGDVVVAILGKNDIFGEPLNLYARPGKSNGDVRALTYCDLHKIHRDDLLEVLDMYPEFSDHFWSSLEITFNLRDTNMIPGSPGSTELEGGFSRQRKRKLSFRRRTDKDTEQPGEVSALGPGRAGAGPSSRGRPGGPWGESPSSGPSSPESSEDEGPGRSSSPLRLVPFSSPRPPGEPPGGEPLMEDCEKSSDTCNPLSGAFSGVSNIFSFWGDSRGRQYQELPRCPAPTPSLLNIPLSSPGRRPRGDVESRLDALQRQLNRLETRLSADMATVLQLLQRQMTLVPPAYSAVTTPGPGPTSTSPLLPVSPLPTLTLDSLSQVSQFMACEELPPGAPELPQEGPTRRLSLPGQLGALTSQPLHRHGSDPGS
# How it was run: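 Channel function was assessed by thallium flux. Cells seeded the previous day and kept at 37 C took up FluxOR II dye over 1 h in the dark at room temperature, then sat another 10 min before stimulation.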
# [13] = target: Cytochrome P450 3A4 (Homo sapiens) (UniProt P08684); experiment: Cytochrome P450 Family 3 Subfamily A Member 4 (CYP3A4) small molecule antagonists: luciferase reporter qHTS assay (AID 1671201)
# Cytochrome P450 3A4 (Homo sapiens), sequence (P08684 whole entry, looked up): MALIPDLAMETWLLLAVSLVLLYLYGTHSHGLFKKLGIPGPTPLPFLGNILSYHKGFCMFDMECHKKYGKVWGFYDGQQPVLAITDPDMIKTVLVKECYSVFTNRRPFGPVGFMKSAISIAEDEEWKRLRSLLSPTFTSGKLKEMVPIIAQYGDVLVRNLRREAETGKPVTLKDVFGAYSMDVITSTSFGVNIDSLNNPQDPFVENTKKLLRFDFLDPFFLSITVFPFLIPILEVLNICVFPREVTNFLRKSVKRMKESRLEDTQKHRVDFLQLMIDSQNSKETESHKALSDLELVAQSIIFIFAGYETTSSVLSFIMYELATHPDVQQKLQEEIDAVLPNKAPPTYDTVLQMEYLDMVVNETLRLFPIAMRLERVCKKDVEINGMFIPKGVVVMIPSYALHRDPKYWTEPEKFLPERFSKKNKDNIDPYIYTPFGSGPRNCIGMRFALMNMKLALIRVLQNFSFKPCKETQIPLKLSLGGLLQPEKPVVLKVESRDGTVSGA
# How it was run: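 Compounds in DMSO were pin-transferred onto CYP3A4 enzyme-substrate mix and held 10 min at room temperature. NADPH regenerating solution started the reaction for 1 h; luciferin detection reagent stopped it, and luminescence was read after 20 min.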
# [14] = target: Nuclear receptor subfamily 1 group I member 2 (Homo sapiens) (UniProt O75469); experiment: CYP3A4 induction through human pregnane X receptor (PXR) by small molecules, qHTS assay (AID 1346984); note: nearly all actives have a fitted effect of over 40% in size
# How it was run: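 HepG2-derived DPX-2 line carrying PXR plus a CYP3A4-promoter luciferase reporter; cells plated 5 hr, compound-exposed 24 hr at 37C. CYP3A4 activity probed with 3uM (final) Luciferin-IPA for 3hr, then luciferase read after One-Glo.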
# [15] = target: Nuclear receptor subfamily 1 group I member 2 (Homo sapiens) (UniProt O75469); experiment: Human pregnane X receptor (PXR) activation by small molecules, qHTS assay (AID 1346985); note: nearly all actives have a fitted effect of over 40% in size
# How it was run: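 DPX-2 cells (HepG2 co-transfected with a PXR response element and a CYP3A4-promoter luciferase construct) were seeded at 2,000 per well, rested 5 hr at 37C, then exposed to DMSO-dissolved compounds for 24 hr. Activation was read as luciferase luminescence.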
compound,measurement,setting,value
CC1CN(c2cc3c(cc2F)c(=O)c(C(=O)O)cn3-c2ccc(F)cc2F)CCN1 (stereo unspecified),activation,[1],0% [at 5.23 µM]
same,"activity change, negative = cytotoxicity",[2],-4.03% [at 8.39 µM]
same,caspase activation,[3],-0.856% [at 8.39 µM]
same,"activity change, negative = cytotoxicity",[4],-1.36% [at 8.39 µM]
same,caspase-3/7 activation,[5],-0.241% [at 8.39 µM]
same,"activity change, negative = cytotoxicity",[6],-2.3% [at 8.39 µM]
same,activation,[7],-2.46% [at 8.39 µM]
same,"activity change, negative = inhibition",[8],-0.211% [at 10.5 µM]
same,"activity change, negative = inhibition",[9],31.4% [at 10.5 µM]
same,"activity change, negative = inhibition",[10],2.17% [at 10.5 µM]
same,"activity change, negative = inhibition",[11],1.79% [at 10.5 µM]
same,"activity change, negative = inhibition",[12],3.92% [at 6.97 µM]
same,"activity change, negative = inhibition",[13],4.32% [at 10.5 µM]
CC1CC(O)CC(C)(C)C1 (stereo unspecified),Potency,[1],inactive
same,Potency,[2],inactive
same,Potency,[3],inactive
same,Potency,[4],inactive
same,outcome,[5],inactive
same,Potency,[6],inactive
same,Potency,[7],inactive
same,Potency,[14],inactive
same,Potency,[15],inactive
same,Potency,[8],inactive
same,Potency,[9],inactive
same,Potency,[10],inactive
same,Potency,[12],inactive
same,Potency,[13],inactive
CCNC(=O)N1CCN(CCCC(c2ccc(F)cc2)c2ccc(F)cc2)CC1,Potency,[1],inactive
same,Potency,[2],13.3 µM (active)
same,Potency,[3],inactive
same,Potency,[4],26.6 µM (active)
same,outcome,[5],inactive
same,Potency,[6],29.8 µM (active)
same,Potency,[7],26.6 µM (active)
same,Potency,[14],inactive
same,Potency,[15],inactive
same,Potency,[11],inactive
same,Potency,[12],0.107 µM (active)
same,Potency,[13],inactive
c1cnc2c(n1)CCCC2,Potency,[1],inactive
same,Potency,[2],inactive
same,Potency,[3],inactive
same,Potency,[4],inactive
same,outcome,[5],inactive
same,Potency,[6],inactive
same,Potency,[7],inactive
same,Potency,[8],inactive
same,Potency,[9],inactive
same,Potency,[10],inactive
same,Potency,[11],inactive
same,Potency,[12],inactive
same,Potency,[13],inactive
CC#N,Potency,[1],inactive
same,Potency,[2],inactive
same,Potency,[3],inactive
same,Potency,[4],inactive
same,outcome,[5],inactive
same,Potency,[6],inactive
same,Potency,[7],inactive
same,Potency,[8],inactive
same,Potency,[9],inactive
same,Potency,[10],inactive
same,Potency,[11],inactive
same,Potency,[12],inactive
same,Potency,[13],inactive
O=C(Nc1ccc([N+](=O)[O-])cc1)Nc1ccc([N+](=O)[O-])cc1,Potency,[1],inactive
same,Potency,[2],inactive
same,Potency,[3],inactive
same,Potency,[4],inactive
same,outcome,[5],inactive
same,Potency,[6],inactive
same,Potency,[7],inactive
same,Potency,[14],inactive
same,Potency,[15],inactive
same,Potency,[8],inactive
same,Potency,[10],inactive
same,Potency,[11],inactive
same,Potency,[12],inactive
C[C@@H]1C[C@H]2[C@@H]3CCC4=CC(=O)C=C[C@]4(C)[C@@]3(F)[C@@H](O)C[C@]2(C)[C@H]1C(=O)CO,Potency,[1],inactive
same,Potency,[2],inactive
same,Potency,[3],inactive
same,Potency,[4],inactive
same,outcome,[5],inactive
same,Potency,[6],inactive
same,Potency,[7],18.8 µM (active)
same,Potency,[14],inactive
same,Potency,[15],inactive
same,Potency,[8],inactive
same,Potency,[9],8.71 µM (active)
same,Potency,[10],15.5 µM (active)
same,Potency,[12],inactive
CN1CCN(c2c(F)cc3c(=O)c(C(=O)O)cn4c3c2OCN4C)CC1,activation,[1],0.19% [at 11.8 µM]
same,"activity change, negative = cytotoxicity",[2],4.15% [at 19 µM]
same,caspase activation,[3],0.165% [at 19 µM]
same,"activity change, negative = cytotoxicity",[4],3.06% [at 19 µM]
same,caspase-3/7 activation,[5],0.0403% [at 19 µM]
same,"activity change, negative = cytotoxicity",[6],8.88% [at 19 µM]
same,activation,[7],-8.38% [at 19 µM]
same,Potency,[14],inactive
same,Potency,[15],inactive
same,"activity change, negative = inhibition",[9],-8.19% [at 23.6 µM]
same,"activity change, negative = inhibition",[10],9.24% [at 23.6 µM]
same,Potency,[11],inactive
same,"activity change, negative = inhibition",[12],-1.8% [at 15.8 µM]
OC/C(Br)=C(\Br)CO,Potency,[1],inactive
same,Potency,[2],inactive
same,Potency,[3],inactive
same,Potency,[4],inactive
same,outcome,[5],inactive
same,Potency,[6],inactive
same,Potency,[7],inactive
same,Potency,[8],35.3 µM (active)
same,Potency,[9],31.5 µM (active)
same,Potency,[10],inactive
same,Potency,[12],inactive
same,Potency,[13],inactive
